Results on 20 compounds are retold here after PubChem BioAssay.

A number with no mark means an inactive call. For some of these results: Results with a measured potency or affinity are listed apart. The source made the active and inactive calls. Unless noted, the rule behind the calls is not given here.

The nature of test [1]: antimalarial activity against Dd2 strain (AID 2302;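 active = growth inhibition above 50% at the single 2 µM test dose, taken to imply half-maximal potency below 2 µM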;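 note: 0% = DMSO untreated growth and 100% = chloroquine plus artemisinin killed control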). Particulars: P. falciparum Dd2 in RBCs, LDH growth readout, 72 h; at 2 µM; hits give high values.
Test [2] can be described thus: human hepatoma cell viability loss – ATP luminescence, cytotoxicity control for P. falciparum antimalarial project, primary screen (AID 2303;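 active = inhibition above 50%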;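 note: 0% = DMSO wells and 100% = digitonin-killed cells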). Particulars: HepG2 viability, 24-48 h, at 10 µM, hits give high values.
For test [3], the target named is L-lactate dehydrogenase (Plasmodium falciparum (isolate CDC / Honduras)) (UniProt Q27743). In words: PfLDH activity inhibition – cell lysate, 3D7 strain, counter-screen for P. falciparum growth inhibition project (AID 2304).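 Note: 0% = vehicle and 100% = reference inhibitor.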 The conditions noted are these: P. falciparum 3D7 crude extract, LDH APAD/NBT absorbance; at 2 µM; hits give high values. On the technique in general: Counterscreens check selectivity or assay interference.

Test [4] in a line: inhibition of 3D7 malaria parasite growth – strain 3D7 (AID 2306).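 Note: 0% = DMSO wells and 100% = chloroquine plus artemisinin control wells.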 Particulars: P. falciparum 3D7 erythrocytic growth, LDH absorbance, 72 h; at 2 µM; hits give high values.
Test [5] has as its target Calcium-dependent protein kinase 1 (Plasmodium falciparum (isolate 3D7)) (UniProt P62344). In words: PfCDPK1 kinase inhibitors, biochemical, TCAMS library (AID 1159585; cut-off not given, nearly all actives have IC50 up to about 0.98 µM;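 note: inhibitors leave more ATP so luminescence rises with inhibition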). Particulars: recombinant PfCDPK1, Kinase-Glo ATP depletion luminescence. On the technique in general: Kinase-Glo measures the ATP left after a reaction by luminescence.
Test [6] has as its target Plasmodium falciparum protein kinase 6 (PK6, PF3D7_1337100) (UniProt Q8IDW1). Briefly: PfPK6 kinase inhibitors, biochemical, TCAMS library (AID 1159586). Particulars: recombinant PfPK6, Kinase-Glo ATP depletion luminescence.
Test [7] addresses Protein kinase 7 (PK7), Plasmodium falciparum 3D7 (PF3D7_0213400) (UniProt Q7YTF7). Briefly: inhibition of Plasmodium PK7 catalytic activity – biochemical, TCAMS antimalarial set, Kinase-Glo luminescence (AID 1159587). The conditions noted are these: recombinant PfPK7, Kinase-Glo ATP depletion luminescence.
The target of test [8] is Calcium-dependent protein kinase 4 (Plasmodium falciparum (isolate 3D7)) (UniProt Q8IBS5). In words: PfCDPK4 kinase inhibitors, biochemical, TCAMS library (AID 1159588; cut-off not given, nearly all actives have IC50 up to about 0.91 µM). The conditions noted are these: recombinant PfCDPK4, Kinase-Glo ATP depletion luminescence.
Calcium-dependent protein kinase 4 (Plasmodium falciparum (isolate 3D7)), sequence (Q8IBS5 whole entry, looked up): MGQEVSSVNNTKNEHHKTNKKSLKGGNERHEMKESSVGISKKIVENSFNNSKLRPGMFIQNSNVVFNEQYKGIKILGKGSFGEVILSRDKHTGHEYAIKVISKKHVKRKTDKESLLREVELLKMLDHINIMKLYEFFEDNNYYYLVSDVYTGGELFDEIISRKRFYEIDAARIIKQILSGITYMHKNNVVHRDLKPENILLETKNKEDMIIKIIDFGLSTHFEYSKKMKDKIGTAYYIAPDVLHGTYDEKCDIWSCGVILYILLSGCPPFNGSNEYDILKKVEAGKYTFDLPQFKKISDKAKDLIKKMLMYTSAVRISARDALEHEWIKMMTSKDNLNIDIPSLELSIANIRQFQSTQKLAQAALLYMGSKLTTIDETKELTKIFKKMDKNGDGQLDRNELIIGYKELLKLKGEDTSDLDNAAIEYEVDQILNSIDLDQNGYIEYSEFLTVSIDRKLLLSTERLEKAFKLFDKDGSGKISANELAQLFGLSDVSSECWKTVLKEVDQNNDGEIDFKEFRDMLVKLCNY

Calcium-dependent protein kinase 1 (Plasmodium falciparum (isolate 3D7)), sequence (P62344 whole entry, looked up): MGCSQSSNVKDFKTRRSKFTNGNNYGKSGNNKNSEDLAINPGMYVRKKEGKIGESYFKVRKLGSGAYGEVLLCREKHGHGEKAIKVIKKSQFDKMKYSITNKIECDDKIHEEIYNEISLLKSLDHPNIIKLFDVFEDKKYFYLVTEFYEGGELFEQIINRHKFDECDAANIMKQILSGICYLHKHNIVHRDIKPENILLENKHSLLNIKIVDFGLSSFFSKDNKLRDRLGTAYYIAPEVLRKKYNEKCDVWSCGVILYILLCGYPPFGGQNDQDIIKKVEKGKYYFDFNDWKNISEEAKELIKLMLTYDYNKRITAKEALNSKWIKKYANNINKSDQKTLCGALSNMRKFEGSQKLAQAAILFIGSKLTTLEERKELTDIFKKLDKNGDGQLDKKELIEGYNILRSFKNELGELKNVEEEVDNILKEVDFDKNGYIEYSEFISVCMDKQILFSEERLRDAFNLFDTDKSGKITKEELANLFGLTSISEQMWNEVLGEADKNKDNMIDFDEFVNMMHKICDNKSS
Protein kinase 7 (PK7), Plasmodium falciparum 3D7 (PF3D7_0213400), sequence (Q7YTF7 1-343): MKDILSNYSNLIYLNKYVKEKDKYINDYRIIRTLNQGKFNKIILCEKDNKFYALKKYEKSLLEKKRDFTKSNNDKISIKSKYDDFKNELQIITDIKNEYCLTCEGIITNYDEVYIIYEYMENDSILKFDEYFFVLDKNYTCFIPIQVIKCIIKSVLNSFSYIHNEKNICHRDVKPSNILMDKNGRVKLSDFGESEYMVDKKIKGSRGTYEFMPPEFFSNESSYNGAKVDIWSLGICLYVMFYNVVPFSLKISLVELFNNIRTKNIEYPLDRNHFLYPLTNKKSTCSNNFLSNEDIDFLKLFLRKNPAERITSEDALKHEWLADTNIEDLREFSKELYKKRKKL
L-lactate dehydrogenase (Plasmodium falciparum (isolate CDC / Honduras)), sequence (Q27743 whole entry, looked up): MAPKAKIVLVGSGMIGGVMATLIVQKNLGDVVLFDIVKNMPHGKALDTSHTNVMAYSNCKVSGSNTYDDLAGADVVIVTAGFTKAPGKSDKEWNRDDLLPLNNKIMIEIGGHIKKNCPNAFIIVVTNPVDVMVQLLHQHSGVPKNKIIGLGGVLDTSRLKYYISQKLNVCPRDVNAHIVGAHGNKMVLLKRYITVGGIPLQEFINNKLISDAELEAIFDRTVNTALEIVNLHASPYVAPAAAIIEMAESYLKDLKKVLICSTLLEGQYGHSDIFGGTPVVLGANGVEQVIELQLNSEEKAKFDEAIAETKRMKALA
Plasmodium falciparum protein kinase 6 (PK6, PF3D7_1337100), sequence (Q8IDW1 1-305): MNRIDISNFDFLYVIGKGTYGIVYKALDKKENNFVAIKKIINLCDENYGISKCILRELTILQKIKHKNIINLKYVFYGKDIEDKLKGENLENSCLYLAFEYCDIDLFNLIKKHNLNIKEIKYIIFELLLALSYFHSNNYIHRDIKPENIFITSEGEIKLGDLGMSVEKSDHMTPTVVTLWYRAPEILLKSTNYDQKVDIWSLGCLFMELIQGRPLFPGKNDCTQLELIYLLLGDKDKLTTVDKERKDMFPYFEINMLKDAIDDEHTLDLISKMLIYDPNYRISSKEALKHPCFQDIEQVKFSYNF

On to `COc1cccc(C(=O)[C@H]2C[C@@H]2CN(C)CC(O)c2cc(C)c(OC)cc2C)c1` (stereo not given in full), for which the results for the growth inhibition in test [1] and in test [4] were 73% (active) and 88% (active), respectively. Moreover, the inhibition (commonly the change of the read-out against control, counted positive when it falls) in test [2] is 8%; in test [3], 2%. The outcome in test [5], in test [6], in test [7] and in test [8] was inactive.

Take `CC(C)c1ccc(O)cc1Nc1ccnc2ccc(C(F)(F)F)cc12`: the growth inhibition in test [1] is 90% (active); in test [4] it was 97% (active). Moreover, the inhibition in test [2] was 6%; in test [3], -6%. Further, the outcome in test [5], in test [6], in test [7] and in test [8] was inactive.

`Cc1[nH]c(C)c(-c2ccc(OCc3ccc(F)cc3)nc2)c(=O)c1Br`: the growth inhibition in test [1] and in test [4] was 97% (active) in each case. The inhibition in test [2] was 41%; in test [3] it was -4%. Also, the result in test [5], in test [6], in test [7] and in test [8] was inactive.

As to `O=C(CC1CCCC1)N(Cc1ccc(-c2ccc(CNC3Cc4ccccc4C3)cc2)cc1)CC1CCCCN1` (stereo not given), the figures for the growth inhibition in test [1] and in test [4] were 86% (active) and 88% (active), respectively. Further, the inhibition is 41% in test [2] and -3% in test [3]. Moreover, the outcome in test [5], in test [6], in test [7] and in test [8] was inactive.

Regarding `CCOC(=O)c1cn(CC)c2cc(N3CCCCCC3)c(F)cc2c1=O`, the results for the growth inhibition in test [1] and in test [4] were 89% (active) and 94% (active), respectively. The inhibition in test [2] was -2%; in test [3] it was 3%. Further, the outcome in test [5], in test [6], in test [7] and in test [8] was inactive.

In the case of `CC(C)Cn1c(N)cc(=O)n(C)c1=O`, the growth inhibition in test [1] was 0%; in test [4] it was 100% (active). Besides, the inhibition in test [2] and in test [3] was 3% each time. The outcome in test [5], in test [6], in test [7] and in test [8] was inactive.

On to `Cc1c(C(=O)Nc2cc(Sc3ccc(F)cc3)cc([N+](=O)[O-])c2)sc2ncn(Cc3cccc(F)c3)c(=O)c12`, for which the growth inhibition was 53% (active) in test [1] and 100% (active) in test [4]. The inhibition in test [2] is -1%; in test [3], 5%. Moreover, the outcome in test [5], in test [6], in test [7] and in test [8] was inactive.

With `C=CCNC(=O)C(C)c1ccc2cc(OC)ccc2c1` (stereo not given), the growth inhibition is 90% (active) in test [1] and 92% (active) in test [4]. The inhibition in test [2] was 4%; in test [3] it was 1%. The result in test [5], in test [6], in test [7] and in test [8] was inactive.

As for `CC(C)CCNCC(O)Cn1c2ccc(Cl)cc2c2cc(Cl)ccc21` (stereo not given), the growth inhibition in test [1] and in test [4] was 99% (active) in each case. In addition, the inhibition is 36% in test [2] and 3% in test [3]. Also, the result in test [5], in test [6], in test [7] and in test [8] was inactive.

On to `Nc1nccc2ccc(Oc3ccncc3)cc12`, for which the growth inhibition in test [1] is 81% (active); in test [4] it was 91% (active). In addition, the inhibition is -3% in test [2] and -2% in test [3]. Further, the outcome in test [5], in test [6], in test [7] and in test [8] was inactive.

In the case of `COc1c(C2CCN(CCCCNC(=O)c3cc(-c4ccc(C#N)cc4)n[nH]3)CC2)ccc2c1CCCC2`, the growth inhibition in test [1] is 15%; in test [4], 86% (active). Moreover, the inhibition is 36% in test [2] and -6% in test [3]. For the same compound, the result in test [5], in test [6], in test [7] and in test [8] was inactive.

Regarding `CCOc1cc(C)ccc1C1CCN(CCCCNC(=O)c2nc(-c3ccc(C(F)(F)F)cc3)[nH]c2C)CC1`, the values for the growth inhibition in test [1] and in test [4] were 98% (active) and 100% (active), respectively. Moreover, the inhibition in test [2] is 30%; in test [3], -5%. The outcome in test [5], in test [6], in test [7] and in test [8] was inactive.

As for `Cc1sc2nc(CN3CCCC3)nc(-n3c(NCCO)nc4ccccc43)c2c1C`, the growth inhibition in test [1] is 11%; in test [4], 96% (active). The inhibition was 19% in test [2] and -2% in test [3]. Besides, the result in test [5], in test [6], in test [7] and in test [8] was inactive.

For `CCOC(=O)N(C)/N=C/[C@H](CCc1ccccc1)NC(=O)[C@H](CC(C)C)NC(=O)c1cc2cccc(OC)c2o1`, the growth inhibition in test [1] was 70% (active); in test [4] it was 86% (active). The inhibition in test [2] is 2%; in test [3], 1%. Moreover, the outcome in test [5], in test [6], in test [7] and in test [8] was inactive.

Take `O=C(NC(=O)c1ccccc1)NC1CCN(c2ccnc3cc(Cl)ccc23)C1` (stereo not given): the growth inhibition is 99% (active) in test [1] and 101% (active) in test [4]. The inhibition is 32% in test [2] and -2% in test [3]. The outcome in test [5], in test [6], in test [7] and in test [8] was inactive.

Turning to `COc1ccc(C2N=C(N)N=C(N)N2OCc2ccccc2)cc1OC` (stereo not given), the values for the growth inhibition in test [1] and in test [4] were 2% and 95% (active), respectively. In addition, the inhibition in test [2] was 1%; in test [3], 0%. For the same compound, the result in test [5], in test [6], in test [7] and in test [8] was inactive.

Regarding `Cc1cc(-c2cccc(CNC3CCN(C)CC3)c2)ccc1S(=O)(=O)NCCc1ccccn1`, the growth inhibition in test [1] was 72% (active); in test [4], 97% (active). Also, the figures for the inhibition in test [2] and in test [3] were 22% and 2%, respectively. The outcome in test [5], in test [6], in test [7] and in test [8] was inactive.

On to `CCCC(C)Nc1nc(C)cc(N[C@@H](Cc2ccccc2)C(=O)Nc2ccccc2)n1` (stereo not given in full), for which the growth inhibition in test [1] was 67% (active); in test [4], 100% (active). Further, the inhibition is 50% (active) in test [2] and -2% in test [3]. Also, the outcome in test [5], in test [6], in test [7] and in test [8] was inactive.

For the compound `CCNc1cc(C(=O)N[C@@H](Cc2ccccc2)[C@H](O)CNC(C)CCCC(C)C)cc(N2CCCS2(=O)=O)c1` (stereo not given in full), the growth inhibition in test [1] was 98% (active); in test [4], 99% (active). Also, the inhibition in test [2] is 2%; in test [3], 5%. Besides, the outcome in test [5], in test [6], in test [7] and in test [8] was inactive.

Regarding `CCN(CC)C(=NCCCCCCN=C(/N=C(/N)Nc1ccc(Br)cc1)N(CC)CC)/N=C(/N)Nc1ccc(Br)cc1`, the growth inhibition is 95% (active) in test [1] and 96% (active) in test [4]. For the same compound, the results for the inhibition in test [2] and in test [3] were -7% and -5%, respectively. Further, the outcome in test [5], in test [6], in test [7] and in test [8] was inactive.
